FLuc counter = firefly luciferase modulation, counter-screen for miR-21 project. P08659. purified FLuc, Km substrates, luminescence inhibition. Potency, µM (highest dose often 57.5 µM), inactives show top-dose activity change, negative = inhibition, most hits filed as inhibitors. hit rate 6.9% among 360,000;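 also: plate controls were vehicle for no effect and reference inhibitor for full effect; nearly all actives have a fitted effect of over 55% in size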
Target sequence (P08659 whole entry, looked up): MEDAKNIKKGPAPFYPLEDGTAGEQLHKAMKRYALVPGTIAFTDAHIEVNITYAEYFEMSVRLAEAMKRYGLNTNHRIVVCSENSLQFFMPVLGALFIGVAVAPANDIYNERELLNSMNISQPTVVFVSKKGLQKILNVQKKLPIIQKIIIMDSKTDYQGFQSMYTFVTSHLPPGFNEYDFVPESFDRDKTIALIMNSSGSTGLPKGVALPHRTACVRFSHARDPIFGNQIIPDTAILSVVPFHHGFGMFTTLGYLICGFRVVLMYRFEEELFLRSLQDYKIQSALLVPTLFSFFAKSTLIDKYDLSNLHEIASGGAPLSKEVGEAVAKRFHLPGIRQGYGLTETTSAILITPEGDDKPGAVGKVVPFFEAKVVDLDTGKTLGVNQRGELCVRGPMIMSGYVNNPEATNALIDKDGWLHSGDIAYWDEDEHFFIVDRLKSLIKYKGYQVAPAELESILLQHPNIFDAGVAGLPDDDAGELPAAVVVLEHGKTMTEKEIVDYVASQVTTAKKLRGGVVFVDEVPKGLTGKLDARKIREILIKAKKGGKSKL
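Biochemical qHTS of compounds, final roughly 60 µM downward over six points, against 10 nM purified firefly luciferase using Km concentrations of substrates (10 uM D-luciferin, 10 uM ATP) in Tris acetate pH 7.5 buffer; luminescence output.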
NPC1 prom act = activators of NPC1 promoter; hit rate 2.4% among 320,000; Potency, µM (series often up to 9.22 µM), for the others: at the top dose activation, usual class: activators; Huh7 NPC1 promoter luciferase reporter, 24 h; also: % of control where 0% means no effect; nearly all actives have a fitted effect of over 60% in size
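NPC1 promoter–luciferase Huh7 cells; 24 h compound; luminescence.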
SMN2 splice enh = SMN2 splice variant enhancement; Potency, µM (top dose mostly 46.1 µM), for inactives: top-dose activity change, positive = activation, most hits filed as activators; HEK293 SMN2-luciferase splicing reporter, luminescence, 30-36 h; hit rate 2.8% among 210,000; also: % of control where 0% means no effect; nearly all actives have a fitted effect of over 55% in size
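qHTS luciferase splicing reporter: luminescence rises when SMN2 exon 7 is included in transfected HEK293 cells. Compound exposure lasted 30-36 h at 37C, with 4.5 mM final sodium butyrate as control, followed by a ONE-Glo read.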
Rab9 prom act = Rab9 promoter activation. Huh7 Rab9 promoter-luciferase reporter, luminescence, 24 h. Potency, µM (doses to about 9.22 µM), without a hit: at the top dose activation, negative = inhibition, usual class: activators. hit rate 2.8% among 320,000. AID 485297; also: % of control where 0% means no effect; nearly all actives have a fitted effect of over 60% in size
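Steps: seed 1500 Huh7 Rab9-luc cells per well, rest 2 h at 37 °C; add compound in DMSO; incubate 24 h; add luciferase reagent, 10 min ambient; read luminescence.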
ELG1 DNA repair = blocks ELG1-dependent DNA repair in HEK293T cells. HEK293T ELG1-luciferase reporter, luminescence, 16 h; DNA damage induced by 5-fluorouridine. Potency, µM (series often up to 46.1 µM), without a hit: at the highest dose activity change, negative = inhibition, hits mostly inhibitors. hit rate 2.3% among 330,000. AID 504467; also: % is scaled to controls: 0 for no effect and ±100 for the full control effect; nearly all actives have a fitted effect of over 55% in size
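5-Fluorouridine DNA damage + compound/DMSO, 2,000 cells/well, 16 h, 37 °C/5% CO2. ONE-Glo, 30 min RT, luminescence. Readout = decrease in reporter signal.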
ELG1 genotox = genotoxicity induction in ELG1-luciferase HEK293T cells. Potency, µM (highest dose often 46 µM), for the others: top-dose activity change, positive = activation, hits mostly activators. hit rate 1.3% among 330,000. HEK293T ELG1-luciferase reporter, luminescence, 16 h; also: % of control where 0% means no effect; nearly all actives have a fitted effect of over 60% in size
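DMSO vehicle served as control against compound-treated ELG1-luciferase HEK293T cells; exposure lasted 16 hr at 37 °C and 5% CO2, followed by ONE-Glo luminescence detection after 30 min.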
Active calls of the source: *; ? = inconclusive; · = not tested or not shown; [ ] = another dose, or the depositor's remark. An excerpt weighted towards active compounds, which were near 9.4% of everything screened. Calls follow the shape of the dose curve; as a rule, active = well fitted curve in the direction sought with a large enough effect; inconclusive = small, poorly fitted or top-dose-only effect, or another doubt; inactive = no such curve, though single readings can be large; an effect the other way counts as inactive or inconclusive. Potency is read from the fitted curve at half-maximal effect.

SMILES	FLuc counter	NPC1 prom act	SMN2 splice enh	Rab9 prom act	ELG1 DNA repair	ELG1 genotox
Cc1ccn(-c2ccc(NC(=O)c3cccs3)cc2)n1	3.01µM*	0.708µM*	·	0.631µM*	?	?
COc1ccc(OCc2ccc(/C=N\NC(=O)c3sccc3C)o2)cc1	26.9µM*	?	·	?	?	13.5%
COc1ccc2oc(=O)c(C(=O)N3CCN(c4ccccc4C)CC3)cc2c1	13.5µM*	17.7%	14.1µM*	27.2%	?	9.2µM*
O=C(Nc1nc2ccccc2[nH]1)c1ccccc1	1.51µM*	?	3.98µM*	1.58µM*	?	0.517µM*
COC(=O)c1sc2cccc(F)c2c1S(=O)(=O)N1CCN(c2ccc(F)cc2)CC1	-2.2%	·	·	·	·	·
Cc1ccc(-c2ccc(/C=N/N3C(=O)C4C5C=CC(C6CC56)C4C3=O)o2)c([N+](=O)[O-])c1 (stereo not given)	?	1.3%	-40.0%	-2.5%	-26.1%	0.4%
Nc1ncnc2c([C@@H]3O[C@@H](CO)[C@H](O)[C@@H]3O)nsc12	·	·	-28.7%[9.22 µM]	·	·	·
O=C(c1cc(-c2ccccc2O)on1)N1CCOCC1	12µM*	?	·	?	?	13µM*
COc1ccc(-c2noc(CSc3nnc(-c4ccccc4)n3C)n2)cc1	21.3µM*	2.1%	-5.0%	2.8%	-0.5%	5.1%
COC(=O)N[C@@H](c1cccc(F)c1)C(C(C)=O)C(=O)OC (stereo not given in full)	·	·	-5.5%	·	·	·
Cc1oc(-c2ccccc2)cc1C(=O)Nc1cccc(C(=O)O)c1	?	14.3%	·	18.8%	?	?
CCCCN1CCc2c([nH]c3ccccc23)C1=O	-2.8%[2.3 µM]	?	?	2.51µM*	?	?
O=C(CSc1nc2c([nH]c3ccccc32)c(=O)n1-c1ccccc1F)Nc1cccc(Cl)c1	-2.3%	·	·	·	·	·
Cc1c(Cl)cccc1NCC(=O)NN=C1CCCC1	1.2%	-8.5%	-21.1%	0.2%	-6.3%	-1.5%
COc1cc(C2NC(=O)c3c(sc4c3CCN(C)C4)N2)ccc1OC(=O)c1ccccc1 (stereo not given)	?	·	23.3%	·	·	·
CCCCOc1ccc(C(=O)Nc2cc(-c3ccc(C)cc3)no2)cc1	4.7%	·	4.4%	·	·	·
O=C(CCc1ccc(S(=O)(=O)N2CCOCC2)cc1)OCc1nc2ccccc2s1	21.3µM*	-2.7%	-42.2%	6.4%	?	?
O=c1c2c([nH]c3ccccc13)CCCC2	-1.1%	3.6%	-24.3%	1.7%	-2.9%	-4.5%
Cc1cc(C)c2c(=O)cc(C(=O)Nc3ccccc3C(F)(F)F)oc2c1	-0.5%	·	10.1%	·	·	·
COc1cccc(C(=O)OCC(=O)c2ccc(Br)s2)c1OC	8.49µM*	-2.9%	·	15.5%	?	-2.8%
CCc1ccccc1NC(=O)c1cnn(-c2ccccc2)c1C	?	0.0%	·	20.9%	3.2%	-2.9%
CC(=O)Nc1cccc(C(=O)OCC(=O)NC(=O)c2ccccc2)c1	-13.0%	-0.9%	·	0.3%	4.5%	1.8%
CCCN(CCC)C(=O)c1ccc2nc(-c3ccc(OC)c(OC)c3)c(-c3ccc(OC)c(OC)c3)nc2c1	-0.2%	-3.6%	·	0.3%	11.6µM*	-0.7%
O=C(Nc1nnc(S(=O)(=O)N2CCN(c3ccc(F)cc3)CC2)s1)c1ccco1	19µM*	0.6%	·	2.9%	18.9%	4.6%
CCc1nn(CC(=O)NCc2ccc(OC)cc2OC)c(=O)c2cc3c(OC)cccc3n12	-3.9%	·	1.3%	·	·	·
SMILES	FLuc counter	NPC1 prom act	SMN2 splice enh	Rab9 prom act	ELG1 DNA repair	ELG1 genotox
CCOc1ccc(N/C(C)=C/C(=O)c2ccc3c(c2)OCCO3)cc1	5.36µM*	3.16µM*	·	2.24µM*	?	?
Cc1cc(C(=O)COc2cccc(-n3cnnn3)c2)c(C)n1-c1ccccc1	3.01µM*	2.7%	-32.3%	23.4%	?	-9.5%
COc1ccc(OC)c(N/C(C)=C/C(=O)c2ccccc2)c1	0.849µM*	3.98µM*	187.8%	3.55µM*	?	?
COc1cccc(/C=N/Nc2ncnc(N)c2[N+](=O)[O-])c1OC	4.78µM*	1.78µM*	3.16µM*	0.562µM*	?	?
Clc1ccccc1/C=N/NC1=Nc2cccc3cccc1c23	0.849µM*	?	5.62µM*	4.47µM*	?	16.4µM*
CCC1=C(OC(=O)N(CC)CC)N2C(=O)OC(=NCCOC)[C@]2(C)[C@H]2C1=CC[C@H]1C(=O)N(CC(=O)OC)C(=O)[C@H]12	·	·	-1.7%	·	·	·
CC(C)CNC(=O)N1[C@H](c2cccs2)[C@@H](C)C(=O)[C@@H](C)[C@@H]1c1cccs1	2.3%	·	·	·	·	·
CC(=O)C1(C)CC2=C(CCCC2(C)C)CC1C (stereo not given)	·	·	-2.2%	·	·	·
COc1ccc(OC)c(C2CC(=O)Nc3c2c(=O)n(C)c2ncnn32)c1 (stereo not given)	-4.8%	·	1.1%	·	·	·
COc1cccc(NC(=O)Nc2ccc3c(c2)nc(C)n3C)c1	0.953µM*	0.708µM*	·	0.708µM*	?	?
NS(=O)(=O)c1cccc(NC(=O)c2cc3ccccc3o2)c1	2.13µM*	?	·	?	?	7.8%
COC(=O)[C@@]1(Cc2ccc(OC)cc2)[C@H]2c3cc(C(=O)N4CCCC4)n(CCc4c[nH]c5cc(F)ccc45)c3C[C@H]2CN1C(=O)c1ccccc1	·	·	-12.9%	·	·	·
Cc1nc2cc(-c3cccc(F)c3)nn2c(C)c1CCC(=O)Nc1ccccc1C(N)=O	?	·	0.9%	·	·	·
CCOC(=O)c1c(C)[nH]c(CCC(=O)NCc2ccc(N(C)C)cc2)c1C	-12.0%	·	·	·	·	·
O=C(Nc1nc2ccccc2s1)c1ccc(N2CCCCC2)c([N+](=O)[O-])c1	9.53µM*	?	4.9%[1.84 µM]	2µM*	?	-4.3%
COc1ccc(NC(=O)C(C)n2c(C)c3cnn(-c4ccccc4)c(=O)c3c2C)cc1Cl (stereo not given)	-6.6%	·	-12.8%	·	·	·
COc1ccc(-n2c(=O)c(C)nc3cnc(Nc4ccccc4)nc32)cc1	·	·	-2.7%	·	·	·
COC(=O)c1cnn(-c2ccc(C(=O)Nc3cccc(C(C)=O)c3)cc2)c1N	2.1%	1.0%	·	-2.8%	·	·
CCOC(=O)N1CCN(Cc2nc(N)nc(Nc3ccc(Oc4ccccc4)cc3)n2)CC1	-11.8%	-2.5%	·	-11.5%	11.6µM*	-17.2%
Nc1nc(CSc2ccccc2)nc(N2CCCCC2)n1	?	?	20µM*	?	?	?
CN1CCN(c2ccccc2NC(=O)c2ccc(-c3ccc(Cl)cc3Cl)o2)CC1	-18.2%	-3.8%	0.6%	-11.2%	20.6µM*	-8.5%
O=C(COc1ccccc1)NCCSCc1ccccc1Cl	26.9µM*	19.7%	·	6.5%	?	16.7%
CCCCCCCCCCCCC/C=C/[C@@H](O)[C@H](CO)NC(C)=O	·	·	2.5%	·	·	·
Cc1ccc2nc(NC(=O)COC(=O)c3ccc(Br)o3)sc2c1	26.9µM*	?	5.0%	?	?	0.7%
